Laboratory results taken from PubChem BioAssay AID588689 (Southern Research Specialized Biocontainment Screening …, 2011).
Screen size: about 340,000 compounds; about 1,000 (0.29%) were called active. Rule as the data show it: inconclusive = inhibition above about 29% without an active follow-up result; inactive = below that. These entries were drawn from the full list. Potency and affinity values are given separately.

The compounds below were run against Genome polyprotein (Dengue virus type 2 (strain 16681-PDK53)) (UniProt P29991) (assay: Dengue-2 NS5 methyltransferase inhibitors, primary screen, biochemical, confirmation dose response (AID 588689)). Settings: Dengue-2 NS5 methyltransferase capping enzyme assay, at 25 µM, hits give high values.
Sequence of Genome polyprotein (Dengue virus type 2 (strain 16681-PDK53)) (P29991 whole entry, looked up): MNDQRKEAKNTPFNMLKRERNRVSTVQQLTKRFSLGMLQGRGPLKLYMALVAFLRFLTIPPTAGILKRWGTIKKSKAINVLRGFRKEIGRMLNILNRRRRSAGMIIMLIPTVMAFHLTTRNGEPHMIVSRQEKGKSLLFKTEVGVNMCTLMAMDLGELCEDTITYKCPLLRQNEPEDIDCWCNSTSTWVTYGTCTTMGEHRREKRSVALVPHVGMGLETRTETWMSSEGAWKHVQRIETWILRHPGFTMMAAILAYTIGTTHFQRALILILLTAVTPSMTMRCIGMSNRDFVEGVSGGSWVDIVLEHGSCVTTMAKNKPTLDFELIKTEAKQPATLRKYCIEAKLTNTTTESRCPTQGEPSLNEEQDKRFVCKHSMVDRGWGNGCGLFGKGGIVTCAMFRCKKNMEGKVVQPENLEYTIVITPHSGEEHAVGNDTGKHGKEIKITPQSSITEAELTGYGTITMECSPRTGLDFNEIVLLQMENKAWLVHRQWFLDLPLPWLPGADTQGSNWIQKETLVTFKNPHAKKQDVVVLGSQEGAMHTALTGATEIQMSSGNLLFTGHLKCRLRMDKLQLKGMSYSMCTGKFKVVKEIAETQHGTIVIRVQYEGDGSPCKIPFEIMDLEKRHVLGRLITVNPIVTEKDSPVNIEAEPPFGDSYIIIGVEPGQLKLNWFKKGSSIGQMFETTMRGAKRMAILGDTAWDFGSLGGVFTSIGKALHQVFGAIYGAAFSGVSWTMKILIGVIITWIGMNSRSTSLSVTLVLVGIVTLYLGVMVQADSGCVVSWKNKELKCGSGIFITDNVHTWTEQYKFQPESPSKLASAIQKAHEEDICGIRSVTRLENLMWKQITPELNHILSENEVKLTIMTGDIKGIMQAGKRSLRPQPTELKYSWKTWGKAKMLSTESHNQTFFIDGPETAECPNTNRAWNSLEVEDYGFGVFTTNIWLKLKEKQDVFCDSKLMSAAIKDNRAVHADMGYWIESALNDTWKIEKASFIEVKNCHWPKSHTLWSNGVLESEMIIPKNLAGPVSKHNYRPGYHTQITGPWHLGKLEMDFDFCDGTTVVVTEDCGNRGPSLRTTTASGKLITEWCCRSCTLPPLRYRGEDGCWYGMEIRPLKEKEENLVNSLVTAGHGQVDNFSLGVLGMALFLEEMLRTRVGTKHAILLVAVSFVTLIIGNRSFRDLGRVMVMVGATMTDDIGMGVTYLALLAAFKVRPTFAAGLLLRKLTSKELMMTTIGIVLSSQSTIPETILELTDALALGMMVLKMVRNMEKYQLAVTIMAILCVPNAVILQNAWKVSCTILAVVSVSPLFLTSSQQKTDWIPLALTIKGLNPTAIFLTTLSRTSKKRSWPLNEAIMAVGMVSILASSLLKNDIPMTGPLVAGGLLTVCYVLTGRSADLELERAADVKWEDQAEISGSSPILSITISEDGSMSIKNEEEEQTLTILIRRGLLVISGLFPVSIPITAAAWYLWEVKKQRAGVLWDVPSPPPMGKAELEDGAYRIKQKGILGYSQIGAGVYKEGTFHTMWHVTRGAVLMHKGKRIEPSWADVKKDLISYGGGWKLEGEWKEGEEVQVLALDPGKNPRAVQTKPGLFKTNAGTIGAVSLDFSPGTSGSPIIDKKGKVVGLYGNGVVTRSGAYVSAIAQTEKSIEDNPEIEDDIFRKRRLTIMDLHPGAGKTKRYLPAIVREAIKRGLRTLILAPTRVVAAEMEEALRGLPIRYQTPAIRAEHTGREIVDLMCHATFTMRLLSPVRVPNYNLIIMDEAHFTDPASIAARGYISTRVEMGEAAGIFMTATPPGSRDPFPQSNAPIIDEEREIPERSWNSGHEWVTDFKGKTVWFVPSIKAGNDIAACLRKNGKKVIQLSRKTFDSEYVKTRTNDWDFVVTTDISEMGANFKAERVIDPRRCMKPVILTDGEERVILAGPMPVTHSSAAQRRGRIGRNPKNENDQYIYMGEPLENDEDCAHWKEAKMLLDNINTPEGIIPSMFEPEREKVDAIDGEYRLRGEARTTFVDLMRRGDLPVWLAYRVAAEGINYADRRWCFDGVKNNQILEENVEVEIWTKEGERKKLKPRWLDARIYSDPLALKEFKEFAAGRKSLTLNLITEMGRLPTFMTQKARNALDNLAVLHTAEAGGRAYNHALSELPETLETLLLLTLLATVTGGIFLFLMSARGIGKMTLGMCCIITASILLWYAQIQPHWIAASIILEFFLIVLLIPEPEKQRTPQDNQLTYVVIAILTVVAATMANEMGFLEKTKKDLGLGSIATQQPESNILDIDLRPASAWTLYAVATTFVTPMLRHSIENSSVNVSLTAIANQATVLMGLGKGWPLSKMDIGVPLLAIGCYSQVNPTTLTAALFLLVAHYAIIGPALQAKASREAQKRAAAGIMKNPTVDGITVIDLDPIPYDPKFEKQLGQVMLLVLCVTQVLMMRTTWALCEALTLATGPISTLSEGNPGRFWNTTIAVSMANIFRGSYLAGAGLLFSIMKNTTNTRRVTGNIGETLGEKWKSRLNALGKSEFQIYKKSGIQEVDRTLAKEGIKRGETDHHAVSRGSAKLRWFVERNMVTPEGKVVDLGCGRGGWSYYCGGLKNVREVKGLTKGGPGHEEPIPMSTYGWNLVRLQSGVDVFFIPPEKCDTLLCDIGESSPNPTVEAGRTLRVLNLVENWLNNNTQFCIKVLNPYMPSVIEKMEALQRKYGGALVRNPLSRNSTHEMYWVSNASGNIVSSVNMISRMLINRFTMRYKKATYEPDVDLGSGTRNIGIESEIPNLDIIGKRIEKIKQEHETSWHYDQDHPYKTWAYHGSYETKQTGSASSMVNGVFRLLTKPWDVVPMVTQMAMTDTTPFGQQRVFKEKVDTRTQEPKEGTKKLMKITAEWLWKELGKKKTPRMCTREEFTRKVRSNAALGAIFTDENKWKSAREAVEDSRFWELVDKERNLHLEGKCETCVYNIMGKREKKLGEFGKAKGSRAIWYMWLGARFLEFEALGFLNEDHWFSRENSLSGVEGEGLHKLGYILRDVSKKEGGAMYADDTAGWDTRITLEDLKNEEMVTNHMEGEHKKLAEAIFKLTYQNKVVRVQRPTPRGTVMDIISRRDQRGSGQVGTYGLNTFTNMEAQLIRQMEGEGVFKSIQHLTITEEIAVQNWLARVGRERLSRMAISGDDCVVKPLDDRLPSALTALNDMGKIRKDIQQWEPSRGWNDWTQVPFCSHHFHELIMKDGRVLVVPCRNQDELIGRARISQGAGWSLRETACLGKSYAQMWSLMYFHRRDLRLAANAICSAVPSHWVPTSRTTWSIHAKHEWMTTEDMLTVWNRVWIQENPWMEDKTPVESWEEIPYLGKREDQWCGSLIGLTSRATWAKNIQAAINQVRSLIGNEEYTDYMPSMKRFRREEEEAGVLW

inhibition, inactive:
Cc1ccc2c(ccc[n+]2CC(=O)c2ccccc2)c1 -3.89%
O=C(C1CCN(S(=O)(=O)c2ccccc2)CC1)N1CCN(c2ccccc2F)CC1 -3.69%
COc1cc(OC)c(N2CC(C(=O)NCCC3=CCCCC3)CC2=O)cc1Cl (stereo not drawn) -2.95%
O=C(O)c1cc(N=Nc2c(O)ccc3ccccc23)cc(C(=O)O)c1 20.4%
O=C(O)c1cc2ccccc2c(N=Nc2cccnc2)c1O 0.81%
CN(Cc1ccccc1)S(=O)(=O)c1ccc(Cl)c(C(=O)N2CCC(C(N)=O)CC2)c1 4.28%
Cc1cccc(Cc2nnc(CCC(=O)N(C)CCc3ccccc3)o2)c1 10.8%
CN(C)C(=O)Cn1cc(S(=O)(=O)Cc2ccccc2)c2ccccc21 -2.66%
O=C(NCc1ccco1)c1sc(=S)n2c1[nH]c(=O)c1ccccc12 0%
CCCCNC(=O)c1sc(=S)n2c1[nH]c(=O)c1ccccc12 10.2%
Cc1ccc(S(=O)(=O)c2cc(Nc3ccccc3)ccc2O)cc1 8.82%
Nc1ccc(C(=O)Nc2ccc3c(O)cc(S(=O)(=O)O)cc3c2)cc1 4.28%
CC(=O)Nc1ccc2c(O)cc(S(=O)(=O)O)cc2c1 -7.72%
O=S(=O)(O)c1cc(O)c2ccc(Nc3ccccc3)cc2c1 8.94%
CN(C)c1ccc2cc(S(=O)(=O)O)cc(O)c2c1 81.6%
Nc1ccc(Nc2ccccc2)c(S(=O)(=O)O)c1 54.5%
Nc1cc(S(=O)(=O)O)cc2ccc(S(=O)(=O)O)cc12 7.17%
O=S(=O)(O)c1cccc(N=Nc2c(O)ccc3ccccc23)c1 1.57%
CN(C)/C=C1\NC(=S)N(c2ccc(Cl)cc2)C1=O -20.4%
Cc1ccc(S(=O)(=O)N2CCN(Cc3csc(C)n3)CC2)cc1 2.27%
CC(C)CN(C(=O)COC(=O)CSc1ccc(Br)cc1)C1CCS(=O)(=O)C1 (stereo not drawn) -3.62%
COc1cc(C=O)ccc1OCCOCCOc1ccc(Cl)cc1Cl -6.82%
Nc1cccc2c(O)cccc12 6.13%
Nc1cccc2cc(S(=O)(=O)O)ccc12 13.9%
O=C1c2ccccc2-c2n[nH]c(=O)c3ccc(N4CCCCC4)c1c23 -9.35%
O=C1c2ccccc2-c2nccnc21 1.62%
C=CCNC(=S)N/N=C/c1ccccc1OCCOc1ccccc1 2.29%
CCN(CC)C(=O)CCSc1nnc(-c2ccncc2)o1 -3.83%
